According to PubChem BioAssay AID504332 (National Center for Advancing Translational Sciences (NCATS), 2011):
The whole screen tested about 350,000 compounds, of which about 31,000 (8.9%) were called active. Not shown: some 15% with an inconclusive outcome. This is one part of a sample in which actives are shown more often than they occur. Calls follow the shape of the dose curve; as a rule, active = well fitted inhibition curve with a large enough effect; inconclusive = small, poorly fitted or top-dose-only effect; inactive = no such curve, though single readings can be large or run the other way.

The molecules below were run against Histone-lysine N-methyltransferase EHMT2 (Homo sapiens) (UniProt Q96KQ7) (assay: qHTS Assay for Inhibitors of Histone Lysine Methyltransferase G9a). Details: G9a H3K9 monomethylation, AlphaScreen, 2 h; series mostly up to 59 µM.
Procedure, shortened: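 G9a (20 nM) was preincubated 15 min with compound, then reacted 2 h at room temperature with 500 nM biotin-H3K9 peptide and 20 µM SAM. Monomethyl-H3K9 detected by AlphaScreen using anti-H3K9me1 antibody.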
% is scaled to controls: 0 for no effect and ±100 for the full control effect; potency is read from the fitted curve at half-maximal effect.
Also: nearly all actives have a fitted effect of over 75% in size.

Chain of Histone-lysine N-methyltransferase EHMT2 (Homo sapiens) (Q96KQ7 913-1193 limits assumed): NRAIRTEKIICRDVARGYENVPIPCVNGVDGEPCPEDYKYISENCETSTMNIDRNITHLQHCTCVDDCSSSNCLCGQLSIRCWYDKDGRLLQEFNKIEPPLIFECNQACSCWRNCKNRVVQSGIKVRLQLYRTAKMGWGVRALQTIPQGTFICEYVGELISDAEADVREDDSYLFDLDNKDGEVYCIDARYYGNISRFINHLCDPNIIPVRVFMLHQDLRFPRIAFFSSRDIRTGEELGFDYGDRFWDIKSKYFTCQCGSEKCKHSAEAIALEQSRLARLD

Potency, inactive:
Cc1cccc(C(=O)NC(=S)N(C)C2CCCCC2)c1, Cc1cccc(NC(=O)CSc2nc3c(oc4ccccc43)c(=O)n2-c2ccc(F)cc2)c1, Cc1ccccc1NC(=O)COc1cccc2c1CCNC2=O, Cc1ccc(C)c(N2CCN(C(=O)Cn3ncn4cccc4c3=O)CC2)c1, CC1CCC(NC(=O)C2c3ccccc3C(=O)N2Cc2ccc3c(c2)OCO3)CC1 (configuration not stated), Cc1ccnc(SCC(N)=O)n1, Cc1ccc(S(=O)(=O)NCC(=O)OCC(=O)N2CCc3ccccc32)cc1, CCn1c(SCC(=O)NNC(=O)c2ccc(OC)cc2)nnc1C(C)C, CCCSc1ncc(Cl)c(C(=O)Nc2c(C(=O)Nc3ccccc3)oc3ccccc23)n1, CCOc1ccccc1OCC(=O)Nc1ccccc1C(=O)NC1CC1, CCC(=O)Nc1ccc(C(=O)N2CCN(C(=O)c3ccco3)CC2)cc1, O=C(/C=C/c1ccccc1)N1CCN(Cc2cc(=O)n3nc(-c4ccccc4F)sc3n2)CC1, COc1ccc(CCNc2nc3c(-c4cccc(F)c4)nnn3c3ccccc23)cc1OC, CCc1cc2c(-c3ccccc3)cc(=O)oc2c2c1OCN(Cc1ccc(C)cc1)C2, Cc1ccc(-c2nnc(SCc3ccccc3C)o2)cc1, CC1CCCC(C)N1C(=O)CN1CCN(c2nc(-c3ccc(F)cc3)cs2)CC1 (configuration not stated), CCOC(=O)c1cc(-c2ccccc2)n(CCC(=O)Nc2ccccc2CC)c1C, CCC(=O)N1c2ccccc2CC1C(=O)N1CCN(c2ccccc2)CC1 (configuration not stated), O=C(c1cc(-c2ccc(Cl)cc2)on1)N1CCN(c2ccccc2)CC1, Cc1ccccc1-n1c(SCC(=O)NCc2cccs2)nnc1-c1ccncc1, Cc1ccc(S(=O)(=O)N2CCC(C(=O)OCC(=O)N(C)c3ccccc3)CC2)cc1C, Cc1ccc(-n2c3nc(=O)[nH]c(=O)c-3cc3c(Cl)cccc32)cc1, COc1ccc2nc(Nc3nc(-c4ccncc4)cs3)sc2c1, O=C(NCCS(=O)(=O)c1ccc(Br)cc1)c1ccccc1Cl, Cc1cc(C)cc(NS(=O)(=O)c2cc3c(cc2C)NC(=O)CO3)c1, CCC(CC)C(=O)N1CCc2cc(OC)c(OC)cc2C1COc1ccc(F)cc1 (configuration not stated), Cc1ccc(CN2CCN(Cc3ccccc3-c3ccco3)CC2CCO)o1 (configuration not stated), Cc1ccccc1CNC(=O)c1cccc(NC(=O)c2nsc3ccccc23)c1, COc1ccc(NC(=O)CN(C)C(=O)c2n[nH]c3ccccc23)cc1, COc1ccccc1NC(=O)CSC1=Nc2ccccc2C2=NC(CC(=O)NCc3cccs3)C(=O)N12 (configuration not stated), COc1ccccc1-c1cc(C(=O)N2CCCCC2)no1, O=[N+]([O-])c1ccc2nc(-c3ccccn3)[nH]c2c1, Cc1noc(NS(=O)(=O)c2ccc(NC(=O)c3oc4ccc(F)cc4c3C)cc2)c1C, Cc1ccc(S(=O)(=O)c2ccc(Oc3ccccc3)cc2)cc1, CCOC(=O)CSc1ncc(-c2cccc(Cl)c2)cn1, Cc1cc(C)cc(NC(=O)CSc2nc(=O)n(CCN3CCOCC3)c3c2CCC3)c1, CCc1cccc(C)c1NC(=O)COC(=O)CNC(=O)c1cccs1, Cc1ccc(NC(=O)C(Cc2ccccc2)NS(=O)(=O)c2ccc3c(c2)oc(=O)n3C)cc1C (configuration not stated), CC(=O)Nc1ccc(NC(=O)CCCc2nc(-c3ccc(C(C)(C)C)cc3)no2)cc1, CCN(c1ncnc2c1cnn2-c1ccc(C)cc1)C1CCCCC1, O=C(NCCNc1ccccc1[N+](=O)[O-])c1ccccc1F, CC(=O)Nc1nc(C)c(-c2csc(Nc3ccc(S(N)(=O)=O)cc3)n2)s1, O=C(CN1CCN(S(=O)(=O)c2ccc(F)cc2)CC1)NC1CC1, CCC(Cc1ccccc1)NC(=O)C1CCCCC1 (configuration not stated), CCOC(=O)c1ccc(N2C(=O)CC(N3CC(C)OC(C)C3)C2=O)cc1 (configuration not stated), O=C(Cn1cc(C(F)(F)F)ccc1=O)N/N=C/c1ccc(Cl)cc1Cl, Cc1ccc(C2CC2C(=O)NN)cc1 (configuration not stated), Cc1cc(C)cc(NC(=S)NCc2ccc(F)cc2)c1, O=C(Nc1cn(-c2ccccc2)nc1-c1ccccc1)c1ccccc1, COc1cc(NC(=O)Cn2nc(-c3ccc(C)c(C)c3)ccc2=O)cc(OC)c1, CCOc1ccc(-c2nonc2NC(=O)c2oc3ccc(C)cc3c2C)cc1OCC, O=S(=O)(c1ccc(Cl)cc1)c1nnn2c1nc(NC1CCCC1)c1sccc12, COc1cc(NC(=O)c2ccc(-c3csc(C)n3)cc2)c(OC)cc1Cl, Nc1c(C(=O)O)cnn1-c1ccccc1, Cc1ccc(Nc2ccc3cc(S(=O)(=O)N4CCCCC4)ccc3n2)cc1F, Nc1cc(N)nc(SCC(=O)Nc2cccc(S(=O)(=O)N3CCCCC3)c2)n1, CN1C(=O)c2ccccc2Sc2ccc(NC(=O)Cc3ccc(Cl)cc3)cc21, CCc1cccc(-n2nnc(-c3nsc(NC(=O)c4ccc(C)cc4)n3)c2C)c1, O=C(O)C#Cc1cccc2ccccc12, O=C(CCc1nc(CN2CCN(S(=O)(=O)c3ccc(F)cc3)CC2)no1)N1CCCCC1, O=C(CCNC(=O)c1ccc([N+](=O)[O-])cc1)NC1CCCCC1, O=c1cc(COc2cccc(C(F)(F)F)c2)nc2sc3c(n12)CCCC3, COc1cc(C(=O)Nc2ccc(-n3c(C)nc4ccccc4c3=O)cc2)cc(OC)c1OC, Cn1c(SCC(=O)N2CCCC2)nnc1-c1ccc2c(c1)OCO2

Potency, active:
CC(C)Cn1c(CCC(=O)O)ccc1-c1cccs1 17.8 µM, CCOC(=O)c1c(NC(=S)Nc2ccccc2)sc2c1CCN(C)C2 44.7 µM, CCOc1ccc(NC(=O)CSc2nc3c(c(=O)n2-c2ccccc2OC)SCC3)cc1 31.6 µM, O=C(CN1CCN(c2ccc(Cl)cc2)CC1)c1ccccc1 8.91 µM, COc1cccc(C2c3[nH]c4ccccc4c3CCN2Cc2cccc(C)n2)c1 (configuration not stated) 44.7 µM, Brc1ccc(-c2csc(N/N=C/c3ccc4c(c3)OCO4)n2)cc1 3.55 µM, CC(=O)N(c1ccc2oc(=O)sc2c1)S(=O)(=O)c1ccc(C)cc1 25.1 µM, CN(C)C(=O)N=NC(=O)N(C)C 2.24 µM, Fc1ccc(OCc2nn3c(Cn4nnc5ccccc54)nnc3s2)cc1 11.2 µM, Fc1ccc(/C=N/n2c(COc3ccccc3)n[nH]c2=S)cc1 1.58 µM, CC(C)OCC(O)CN1CCN(C(c2ccccc2)c2ccccc2)CC1 (configuration not stated) 50.1 µM, C/C(=N\Nc1cccc(C(=O)O)c1)c1ccc2c(c1)Nc1ccccc1S2 3.16 µM, CCOC(=O)c1c(-n2cnnn2)sc(C)c1C 8.91 µM, COc1ccc(N2C(=O)CC(Sc3n[nH]c(-c4ccc(C)cc4)n3)C2=O)cc1 (configuration not stated) 1.58 µM, COc1ccc(C(=O)Oc2ccc(-c3nnco3)cc2)cc1S(=O)(=O)N1CCOCC1 50.1 µM, N#C/C=C1\Sc2ccccc2C(=O)N1CC(=O)N1CCN(S(=O)(=O)c2ccccc2)CC1 70.8 µM, S=c1[nH]nc(-c2ccncc2)n1/N=C/c1ccccc1Cl 1.41 µM, Cc1cccc(N2Cc3ccccc3C2=NC(=O)c2ccc(Cl)nc2)c1 11.2 µM

activity, negative = inhibition, inactive:
CN(CC(=O)NC(=O)Nc1ccccc1F)Cc1ccccc1 2.2% [at 0.501 µM], CCN(CC(=O)Nc1ccc(OC)cc1)C(=O)CSCc1ccc(C)cc1 -8.18% [at 12.7 µM], CN1C(C(=O)NCc2ccco2)CC2Cn3c(nc4ccccc43)C21 (configuration not stated) 16.2% [at 2.33 µM], Cc1ccc(S(=O)(=O)N2CCN(C(=O)CCC(=O)NC3CCCc4ccccc43)CC2)cc1 (configuration not stated) -0.0182% [at 102 µM], COCCn1cnnc1SCC(=O)Nc1cccc(S(=O)(=O)N2CCCCC2)c1 -9.19% [at 12.7 µM], CCc1ccc(Nc2n[n+](-c3ccccc3)c(-c3cccc(Cl)c3Cl)s2)cc1 10.7% [at 2.33 µM], Cc1ccc(C)c(C(=O)COC(=O)Cn2[nH]c(=O)c3ccccc3c2=O)c1 11.2% [at 12.7 µM], COc1ccc(OCCC(=O)c2ccc(OC)cc2)cc1 -34.9% [at 102 µM], CCCCOc1ccc(CSC(=N)N)cc1[N+](=O)[O-] 7.15% [at 12.7 µM], CC(C)(CNC(=O)CNC(=O)C1CCCCC1)N1CCOCC1 -2.59% [at 12.7 µM], Cc1ccc(S(=O)(=O)CCC(=O)Nc2nnc(CC(C)C)s2)cc1 8.95% [at 102 µM], CCN(CC(=O)Nc1c(F)cccc1F)C(=O)CN1c2cccc3cccc(c23)S1(=O)=O 5.18% [at 0.501 µM], O=C(Nc1ccc(F)cc1)N1CCCC(c2nc3c(nnn3Cc3ccccc3Cl)c(=O)[nH]2)C1 (configuration not stated) 0.052% [at 102 µM], CCOC(=O)N1CCN(C(=O)Cn2cnc3ccccc3c2=O)CC1 1.87% [at 12.7 µM], CCc1ccc(NC(=O)CCNS(=O)(=O)c2cccs2)cc1 23.6% [at 102 µM]
